# 12-LOX inh – blocks human arachidonate 12S-lipoxygenase; purified 12hLO, xylenol orange hydroperoxide absorbance; P18054; Potency, µM (series often up to 108 µM), for the others: at the top dose activity change, negative = inhibition, actives largely listed as inhibitors; 1.1% of 580,000 active; note: % is set by controls: 0 for no effect and ±100 for the full control effect
#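 Purified human 12hLO (150 nM final) in 25 mM Hepes, 0.01% Triton X-100, pH 7.0 was preincubated 15 min at room temperature with compound. Then 40 uM arachidonic acid was added, 30 min. Hydroperoxide was read by Fe-XO absorbance ratio 573/405 nm.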
# JMJD2A Tudor – blocks the human JMJD2A Tudor domain; O75164; AlphaScreen JMJD2A-Tudor / H3K4me3 peptide binding; Potency, µM (titrated, usually from 114 µM), inactives show at the top dose activity change, negative = inhibition, most hits filed as inhibitors; 4.4% of 390,000 active; note: % is set by controls: 0 for no effect and ±100 for the full control effect; nearly all actives have a fitted effect of over 50% in size
# G9a inh – G9a (human) methyltransferase inhibition | Potency, µM (highest dose often 102 µM), inactives show at the top dose activity, negative = inhibition, actives largely listed as inhibitors | G9a H3K9 monomethylation, AlphaScreen, 2 h | AID 504332 | 8.8% of 350,000 active | Q96KQ7; note: % is set by controls: 0 for no effect and ±100 for the full control effect; nearly all actives have a fitted effect of over 75% in size
# Target sequence (Q96KQ7 913-1193 limits assumed): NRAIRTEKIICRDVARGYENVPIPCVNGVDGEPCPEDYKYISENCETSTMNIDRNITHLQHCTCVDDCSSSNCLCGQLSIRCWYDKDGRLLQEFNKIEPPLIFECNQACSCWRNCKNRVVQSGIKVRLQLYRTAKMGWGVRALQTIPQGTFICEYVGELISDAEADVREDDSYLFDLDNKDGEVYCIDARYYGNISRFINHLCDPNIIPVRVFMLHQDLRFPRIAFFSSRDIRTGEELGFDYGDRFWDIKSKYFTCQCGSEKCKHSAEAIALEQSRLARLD
#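 Signal arises when biotinylated H3K9 peptide, once monomethylated, bridges streptavidin donor and antibody-captured acceptor beads. Enzyme at 20 nM was preincubated 15 min with test compounds; peptide 500 nM and SAM 20 uM then reacted for 2 h.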
# BAZ2B block – BAZ2B (human) inhibition. Q9UIF8. AlphaScreen BAZ2B-H3K14Ac peptide displacement. Potency, µM (titrated, usually from 114 µM), without a hit: top-dose activity change, negative = inhibition, hits mostly inhibitors. 4.4% of 360,000 active; note: % is set by controls: 0 for no effect and ±100 for the full control effect; nearly all actives have a fitted effect of over 60% in size
#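 Multi-concentration screen (max 110 uM) measuring displacement of acetylated histone H3 peptide from BAZ2B by AlphaScreen, using 50 nM protein, 50 nM peptide and 10 ug/mL streptavidin donor plus Ni-chelate acceptor beads.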
# HP1b binding inh – HP1-beta chromodomain-methylated histone interaction inhibition; P83916; AlphaScreen HP1-beta / biotin-H3K9me3 peptide binding; Potency, µM (top dose mostly 114 µM), without a hit: top-dose activity change, negative = inhibition, most hits filed as inhibitors; 0.56% of 390,000 active; note: nearly all actives have a fitted effect of over 70% in size
# Target sequence (P83916 whole entry, looked up): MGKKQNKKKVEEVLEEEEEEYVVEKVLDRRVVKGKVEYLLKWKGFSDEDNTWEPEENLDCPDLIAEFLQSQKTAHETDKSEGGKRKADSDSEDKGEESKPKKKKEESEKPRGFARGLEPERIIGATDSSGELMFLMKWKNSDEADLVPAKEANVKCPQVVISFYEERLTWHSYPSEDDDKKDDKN
#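 HP1-beta protein (50 nM final) preincubated 30 min at room temperature with biotinylated H3(1-18)K9me3 peptide (50 nM) in PBS pH 7.4, 0.01% Tween-20, then compound added for 30 min. AlphaScreen streptavidin donor/nickel chelate acceptor beads (10 ug/mL final), 30 min dark, luminescence read.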
# Sfp inh – blocks B. subtilis Sfp PPTase activity; Q9F4F7; Biochemical Sfp PPTase activity, qHTS; Potency, µM, for the others: largest response in the series, negative = inhibition, actives largely listed as inhibitors; 3.5% of 310,000 active;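 note: the enzyme is Sfp with the accession as filed and its product quenches rhodamine fluorescence; 0% = enzyme reaction without inhibitor and -100% = no enzyme wells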
#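 Fluorescence-quenching assay: 15 nM Sfp-PPTase preincubated 15 min at room temperature with compound, then 5 uM rhodamine-CoA and 12.5 uM BHQ-2-labelled YbbR peptide added. Fluorescence (ex 525/em 598 nm) read at start and after 30 min; difference gives rate.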
# Active calls of the source: *; ? = inconclusive; . = no result shown; ! = a repeat was not active; [ ] = another dose, or the depositor's remark. Most compounds without a hit are left out; they make up all but 8.7% or so of the library. Calls come from the whole dose curve; as a rule, active = well fitted curve in the direction sought with a large enough effect; inconclusive = small, poorly fitted or top-dose-only effect, or another doubt; inactive = no such curve, though single readings can be large; an effect the other way counts as inactive or inconclusive. Potency is the fitted concentration of half-maximal effect.
SMILES,12-LOX inh,JMJD2A Tudor,G9a inh,BAZ2B block,HP1b binding inh,Sfp inh
COc1ccc(C2C3=C(CC(C)(C)CC3=O)Nc3ccccc3N2C(=O)C(C)C)c(OC)c1 (stereo not drawn),11%,.,.,.,.,.
Cc1c(NC(=O)CN2CC(C)OC(C)C2)c(=O)n(-c2ccccc2)n1C (stereo not drawn),?,11µM*!,16µM*,20µM*,56µM*!,?
O=C(c1cc2c(s1)-c1ccccc1OC2)N1CCN(c2ccccc2)CC1,?,-13%,1.1µM*!,4%,21%,-7%
O=C1C2=C(Nc3ccccc3SC2c2ccccc2C(F)(F)F)c2ccccc21 (stereo not drawn),-22%,22µM*,11µM*,?,?,.
O=C(Sc1ccc(Cl)cc1)c1ccccn1,2.8µM*,?,.,.,57%,.
O=C(c1cccs1)n1cc(C(=S)N2CCOCC2)c2ccccc21,?,?,28µM*,?,2%,15%
CCOc1cccc(-c2cc(C(=O)Nc3ccon3)c3ccccc3n2)c1,15%,-25%,20µM*,-5%,18%,-5%
Cc1c(-c2ccccc2)nc2c(C)cc(Br)cc2c1C(=O)NC1CCCCC1,11%,.,.,.,.,.
CS(=O)(=O)N1CCCCC1c1nc(CCOCC2CCCC2)no1 (stereo not drawn),-3%,.,.,.,.,.
CC(C)n1nc(C(=O)OCC(=O)Nc2ccc(S(=O)(=O)N(C)C)cc2)c2ccccc2c1=O,-2%,.,.,.,.,.
C=CCn1c(SCC(=O)N(C)C2CCS(=O)(=O)C2)nnc1-c1ccccc1 (stereo not drawn),-5%,-17%,56µM*,-4%,-12%,.
C#CCOCCOCCOCCNc1nc(N2CCOCC2)nc(N2CCN(C(=O)CCCCCCCCCCNC(=O)[C@H]([C@@H](C)CC)n3cc(CCCCN=C(N)N)nn3)CC2)n1,?,-34%,-3%[2.33 µM],?,20%,.
Cc1ccc(NC(=O)CN2C(=O)C3C4C=CC(C4)C3C2=O)cc1S(=O)(=O)N(C)C (stereo not drawn),?,-11%,-3%[59 µM],8%,15%,-16%
COc1ccc(NC(=S)N2CCN(c3ccc([N+](=O)[O-])cc3)CC2)cc1OC,-8%,?,.,-33%,-3%,22µM*
COCCN1CCCC(c2[nH]ccc2C(=O)N2CCN(c3ccccc3)CC2)C1 (stereo not drawn),19%,.,.,.,.,.
Cc1cccc(N2CCN(C(=O)CCn3ccn4nc5c(c4c3=O)CCCC5)CC2)c1,19%,.,.,.,.,.
Cc1ccccc1NC(=O)c1c(NC(=O)C(F)(F)F)sc2c1CCCCC2,?,-21%,8.9µM*,-14%,13%,.
CC1CCCN(C2=C(NS(=O)(=O)c3ccc(Cl)cc3)C(=O)c3ccccc3C2=O)C1 (stereo not drawn),?,8.9µM*,2.5µM*,5µM*,6.3µM*,-13%
COc1cc(C(=S)N2CCCC2)cc(OC)c1OC,-11%,-18%,40µM*,-19%,5%,50µM*
Cc1ccc(C)c(CN2C(=O)C3CCCN3c3ccc(C#N)cc32)c1 (stereo not drawn),-2%,5%,?,1%,45%,15%
C=CCNC(=S)N/N=C/c1cn(-c2ccccc2)nc1-c1ccc(OC)cc1,40µM*,-28%,45%[59 µM],-35%,13%,21%
Cc1ccc(OCC(=O)N/N=C\c2ccc(C)o2)c(C)c1,-3%,-5%,-11%[12.7 µM],-9%,41%,3%
C#CCOCCOCCOCCNc1nc(N2CCOCC2)nc(N2CCN(C(=O)[C@H]([C@@H](C)O)n3cc(CCCCN)nn3)CC2)n1,?,-15%,45µM*,?,19%,6%
CN1CCC2(CCN3CCc4c(oc5ccccc45)C3C2)N(C)C1=O (stereo not drawn),.,.,16µM*!,.,.,.
Cc1cc(NC(=S)Nc2cccnc2)ccc1Br,-4%,-21%,40µM*,-3%,21%,-15%
SMILES,12-LOX inh,JMJD2A Tudor,G9a inh,BAZ2B block,HP1b binding inh,Sfp inh
Cc1cc(-c2nn3c(-c4ccccc4)nnc3s2)c2ccccc2n1,-15%,-28%,2.2µM*,2%,-23%,?
CC(C)N=C1NN=C(c2ccc(Cl)c(Cl)c2)CS1,?,?,45µM*,?,-11%,0%
COc1cccc(C(=O)Oc2ccc(F)cc2C(=O)/C=C/c2ccc(F)cc2)c1,-14%,.,.,.,.,.
Cc1nn(CCC#N)c2[nH]c(=O)cc(C(F)(F)F)c12,-1%,-6%,-29%,-10%,34%,-26%
O=C(Nc1ccccn1)c1ccc(C(=O)Nc2ccccn2)cc1,.,2%,-10%,-4%,38%,4%
CC(C)NC(=O)CN(C)Cc1cccc2cccnc12,-3%,.,.,.,.,.
C=CCN(CC=C)c1nc2ccccc2nc1C(C#N)C(=O)OCCOC (stereo not drawn),0%,-20%,50µM*,-31%,36%,1%
Cc1cc(NC(=O)CSc2c(C)[nH]c3ccccc23)no1,-11%,-13%,50µM*,-8%,37%,-7%
C=C(C)C(C)(C)C(=O)N1CCCC(N2CCN(c3ccccc3OC)CC2)C1 (stereo not drawn),27%,.,.,.,.,.
N#Cc1ccc(COC(=O)c2ccccc2NCCO)cc1,-39%,.,.,.,.,.
O=C(NC(=S)NCCC1=CCCCC1)c1ccco1,45µM*,-13%,0%,-14%,44%,-3%
O=C(CC1(O)C(=O)N(CCc2ccccc2)c2ccccc21)c1ccccn1 (stereo not drawn),-2%,-13%,?,-18%,13%,-8%
CCN(CC)C(=O)c1cccc(NC(=O)c2cc(S(=O)(=O)NCc3ccccc3)ccc2C)c1,45%,.,.,.,.,.
O=C(O)c1cccc(N/N=C/c2cccs2)c1,-30%,-11%[57.1 µM],-4%[59 µM],-35%,18%,0%
CN(Cc1ccc2nonc2c1)C(C(=O)O)c1ccc(-c2ccn[nH]2)cc1 (stereo not drawn),7%,.,.,.,.,.
Cc1cccc(N(Cc2cc3ccc(C)cc3[nH]c2=O)C(=O)c2ccco2)c1,?,-26%,?,16%,18%,22µM*
Cc1scc(C(=O)Nc2ccc3c(c2)CCC3)c1C,35%,.,.,.,.,.
COc1ccccc1-c1cc(=O)c2cc(NS(=O)(=O)c3ccc(F)cc3)ccc2o1,17%,.,.,.,.,.
COC(=O)[C@@H]1CC[C@H](C)[C@@H](c2ccc(C)cc2)N1C(=O)c1ccc(/C=N/O[C@@H](C)CN2CCCCc3nc(C)c(C)cc32)cc1,.,.,32µM*,19%,.,25µM*
